According to PubChem BioAssay (NCATS):
Records with an inconclusive call do not appear. Calls of active or inactive are those of the source. Calls come from the whole dose curve; as a rule, active = well fitted curve in the direction sought with a large enough effect; inconclusive = small, poorly fitted or top-dose-only effect, or another doubt; inactive = no such curve, though single readings can be large; an effect the other way counts as inactive or inconclusive.

Tests used:
KB-3-1 = assay: Cytotoxic Profiling of Annotated Libraries Using Quantitative High-Throughput Screening (AID 1296008); settings: Five cell lines viability, CellTiter-Glo ATP luminescence, 48-72 h; max response: stronger effect = lower value; note: nearly all actives have a fitted effect of over 60% in size
How it was run: (§1)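 Compounds were pin-transferred onto cells and incubated 48 or 72 hr at 37 degree Celsius, 95% humidity. CellTiter-Glo was added, plates sat 10 min at room temperature, then ATP-coupled luminescence was imaged as the viability read-out.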

NIH3T3 = assay: as above; settings: Five cell lines viability, CellTiter-Glo ATP luminescence, 48-72 h; max response: stronger effect = lower value
How it was run: as §1

MCC-13 = assay: qHTS assay to identify novel small-molecules to repurpose for Merkel cell carcinoma treatment (AID 1296009); settings: MCC and control cell lines, CellTiter-Glo viability, 72 h; series mostly up to 46 µM; note: nearly all actives have a fitted effect of over 60% in size; note: potency is the fitted concentration of half-maximal effect
How it was run: (§2)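 qHTS format: cells treated with library compounds in DMSO across 8 (NPC) or 11 (MIPE) concentrations. Readout after 72 hr at 37 degree celsius was CellTiter-Glo luminescence.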

MCC-26 = assay: as above; settings: MCC and control cell lines, CellTiter-Glo viability, 72 h; series mostly up to 46 µM
How it was run: as §2

MKL-1 = assay: as above; settings: MCC and control cell lines, CellTiter-Glo viability, 72 h; series mostly up to 46 µM
How it was run: as §2

MKL-2 = assay: as above; settings: MCC and control cell lines, CellTiter-Glo viability, 72 h; series mostly up to 46 µM
How it was run: as §2

UISO = assay: as above; settings: MCC and control cell lines, CellTiter-Glo viability, 72 h; series mostly up to 46 µM
How it was run: as §2

WaGa = assay: as above; settings: MCC and control cell lines, CellTiter-Glo viability, 72 h; series mostly up to 46 µM
How it was run: as §2

C33A = assay: Primary qHTS to identify gynecologic anti-cancer compounds using libraries of approved drugs and bioactive compounds (AID 1345084); settings: Gynecologic cancer cell panel viability, ATPlite luminescence, 48 h; series mostly up to 57.5 µM; note: nearly all actives have a fitted effect of over 55% in size
How it was run: (§3)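 Cells, 1,000 per well, plated 16 h, then exposed 48 h at 37 C to compounds. Viability by ATPlite luminescence after 15 min at room temperature.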

CASKI = assay: as above; settings: Gynecologic cancer cell panel viability, ATPlite luminescence, 48 h; series mostly up to 57.5 µM
How it was run: as §3

Es-2 = assay: as above; settings: Gynecologic cancer cell panel viability, ATPlite luminescence, 48 h; series mostly up to 57.5 µM
How it was run: as §3

HeLa = assay: as above; settings: Gynecologic cancer cell panel viability, ATPlite luminescence, 48 h; series mostly up to 57.5 µM
How it was run: as §3

Hek293T = assay: as above; settings: Gynecologic cancer cell panel viability, ATPlite luminescence, 48 h, control line for the selectivity index; series mostly up to 57.5 µM
How it was run: as §3

JEG-3 = assay: as above; settings: Gynecologic cancer cell panel viability, ATPlite luminescence, 48 h; series mostly up to 57.5 µM
How it was run: as §3

OV90 = assay: as above; settings: Gynecologic cancer cell panel viability, ATPlite luminescence, 48 h; series mostly up to 57.5 µM
How it was run: as §3

PA-1 = assay: as above; settings: Gynecologic cancer cell panel viability, ATPlite luminescence, 48 h; series mostly up to 57.5 µM
How it was run: as §3

CAOV3 = assay: as above; settings: Gynecologic cancer cell panel viability, ATPlite luminescence, 48 h; series mostly up to 57.5 µM
How it was run: as §3
% is set by controls: 0 for no effect and ±100 for the full control effect.

NS(=O)(=O)c1cc(C(=O)O)cc(N2CCCC2)c1Oc1ccccc1
inactive: max response (KB-3-1) 3.66% | max response (NIH3T3) -1.53% | Potency (MCC-13) | Potency (MCC-26) | Potency (MKL-1) | Potency (MKL-2) | Potency (UISO) | Potency (WaGa) | Potency (C33A) | Potency (CASKI) | Potency (Es-2) | Potency (HeLa) | Potency (Hek293T) | Potency (JEG-3) | Potency (OV90) | Potency (PA-1)

CCOC(=O)C(C#N)=C(c1ccccc1)c1ccccc1
inactive: max response (KB-3-1) 1.81% | max response (NIH3T3) 3.96% | Potency (MCC-13) | Potency (MCC-26) | Potency (MKL-1) | Potency (MKL-2) | Potency (UISO) | Potency (WaGa) | Potency (C33A) | Potency (CAOV3) | Potency (CASKI) | Potency (Es-2) | Potency (HeLa) | Potency (Hek293T) | Potency (JEG-3) | Potency (PA-1)

COc1cc(O)c(C(=O)c2ccccc2)cc1S(=O)(=O)O
inactive: max response (KB-3-1) -4.48% | max response (NIH3T3) 1.08% | Potency (MCC-13) | Potency (MCC-26) | Potency (MKL-1) | Potency (MKL-2) | Potency (UISO) | Potency (C33A) | Potency (CASKI) | Potency (Es-2) | Potency (HeLa) | Potency (Hek293T) | Potency (JEG-3) | Potency (OV90) | Potency (PA-1)

COc1cc(N)c(Cl)cc1C(=O)NC1CCN(Cc2ccccc2)CC1
inactive: max response (KB-3-1) 3.83% | max response (NIH3T3) -4.33% | Potency (MCC-13) | Potency (MCC-26) | Potency (MKL-1) | Potency (MKL-2) | Potency (UISO) | Potency (WaGa) | Potency (C33A) | Potency (CAOV3) | Potency (CASKI) | Potency (Es-2) | Potency (HeLa) | Potency (JEG-3) | Potency (PA-1)

CN(C)CCC[C@@]1(c2ccc(F)cc2)OCc2cc(C#N)ccc21
inactive: max response (KB-3-1) -13.4% | max response (NIH3T3) 0.771% | Potency (MCC-13) | Potency (MCC-26) | Potency (MKL-1) | Potency (MKL-2) | Potency (UISO) | Potency (WaGa) | Potency (C33A) | Potency (CAOV3) | Potency (CASKI) | Potency (Es-2) | Potency (HeLa) | Potency (Hek293T) | Potency (JEG-3) | Potency (PA-1)

C[N+]1(CC2COC(c3ccccc3)(C3CCCCC3)O2)CCCCC1 (stereo not given)
inactive: max response (KB-3-1) -6.02% | max response (NIH3T3) -8.34% | Potency (MCC-13) | Potency (MCC-26) | Potency (C33A) | Potency (CAOV3) | Potency (CASKI) | Potency (Es-2) | Potency (HeLa) | Potency (Hek293T) | Potency (JEG-3)
active: Potency (MKL-1) 10.6 µM | Potency (MKL-2) 5.96 µM | Potency (WaGa) 18.8 µM

Nc1nc(-c2ccccc2)c(Br)c(=O)[nH]1
inactive: max response (KB-3-1) 4.06% | max response (NIH3T3) -18.4% | Potency (MCC-13) | Potency (MCC-26) | Potency (MKL-1) | Potency (MKL-2) | Potency (UISO) | Potency (WaGa) | Potency (C33A) | Potency (CASKI) | Potency (Es-2) | Potency (HeLa) | Potency (Hek293T) | Potency (JEG-3) | Potency (OV90) | Potency (PA-1)

O=C1C(=O)c2ccccc2C(O)=C1C1CCC(c2ccc(Cl)cc2)CC1 (stereo not given)
inactive: max response (KB-3-1) -5.6% | max response (NIH3T3) 2.17% | Potency (MCC-13) | Potency (MCC-26) | Potency (MKL-1) | Potency (MKL-2) | Potency (UISO) | Potency (WaGa) | Potency (C33A) | Potency (CAOV3) | Potency (CASKI) | Potency (Es-2) | Potency (HeLa) | Potency (Hek293T) | Potency (JEG-3) | Potency (OV90) | Potency (PA-1)
